{"source": "PubChem BioAssay (NCATS)", "note": "Calls of active or inactive are those of the source. Calls follow the shape of the dose curve; as a rule, active = well fitted inhibition curve with a large enough effect; inconclusive = small, poorly fitted or top-dose-only effect; inactive = flat fitted curve, though single readings scatter.", "data": [{"target": "DNA polymerase III PolC-type (Bacillus subtilis (strain 168)) (UniProt P13267)", "sequence (P13267 whole entry, looked up)": "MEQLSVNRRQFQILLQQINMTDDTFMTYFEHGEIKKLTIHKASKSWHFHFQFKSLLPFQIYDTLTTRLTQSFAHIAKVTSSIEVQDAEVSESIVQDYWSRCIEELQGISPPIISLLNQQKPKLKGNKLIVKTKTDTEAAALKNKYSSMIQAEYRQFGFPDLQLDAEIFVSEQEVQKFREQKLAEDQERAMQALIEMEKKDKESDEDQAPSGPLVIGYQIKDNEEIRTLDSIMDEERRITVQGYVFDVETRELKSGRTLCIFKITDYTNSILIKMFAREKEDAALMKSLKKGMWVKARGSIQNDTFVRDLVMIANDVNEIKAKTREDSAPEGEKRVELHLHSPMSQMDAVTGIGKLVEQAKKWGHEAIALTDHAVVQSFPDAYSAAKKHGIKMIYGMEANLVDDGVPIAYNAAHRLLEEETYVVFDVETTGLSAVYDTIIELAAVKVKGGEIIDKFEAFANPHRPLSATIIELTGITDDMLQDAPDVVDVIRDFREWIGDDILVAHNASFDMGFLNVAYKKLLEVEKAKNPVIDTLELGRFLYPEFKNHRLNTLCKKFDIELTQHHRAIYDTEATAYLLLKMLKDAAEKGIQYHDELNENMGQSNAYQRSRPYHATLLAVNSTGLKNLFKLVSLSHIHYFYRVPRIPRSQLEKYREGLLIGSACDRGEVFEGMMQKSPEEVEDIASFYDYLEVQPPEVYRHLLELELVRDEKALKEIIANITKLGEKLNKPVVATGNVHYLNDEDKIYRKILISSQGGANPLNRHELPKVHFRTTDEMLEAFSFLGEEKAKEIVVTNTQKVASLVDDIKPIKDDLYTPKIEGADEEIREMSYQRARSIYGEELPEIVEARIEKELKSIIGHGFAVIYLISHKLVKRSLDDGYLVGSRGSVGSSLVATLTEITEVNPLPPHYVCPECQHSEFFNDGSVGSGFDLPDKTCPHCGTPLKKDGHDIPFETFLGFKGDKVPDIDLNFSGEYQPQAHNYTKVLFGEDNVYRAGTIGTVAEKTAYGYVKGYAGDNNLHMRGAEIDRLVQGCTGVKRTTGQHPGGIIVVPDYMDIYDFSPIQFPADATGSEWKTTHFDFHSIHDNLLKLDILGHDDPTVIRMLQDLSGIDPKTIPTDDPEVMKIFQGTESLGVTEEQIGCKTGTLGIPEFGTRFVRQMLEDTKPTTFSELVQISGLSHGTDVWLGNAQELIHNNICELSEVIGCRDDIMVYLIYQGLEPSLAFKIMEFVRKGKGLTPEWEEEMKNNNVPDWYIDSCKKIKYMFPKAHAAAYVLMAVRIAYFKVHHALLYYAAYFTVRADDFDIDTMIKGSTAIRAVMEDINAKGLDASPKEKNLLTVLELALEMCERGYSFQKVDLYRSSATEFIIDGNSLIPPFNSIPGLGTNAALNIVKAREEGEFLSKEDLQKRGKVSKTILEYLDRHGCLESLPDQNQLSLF", "assay": "qHTS Validation Assay for the Inhibitors of DNA Replication in Gram-Positive Bacteria (AID 485295);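 also: reconstituted holoenzyme with PolC plus beta clamp SSB and primase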", "settings": "Gram-positive bacterial DNA replication assay; series mostly up to 57.1 µM; activity change, negative = inhibition: at the top concentration", "experimental": "B Subtilis DNA polymerase III holoenzyme complex was assayed for DNA production by fluorescent detection of the double-stranded DNA product with PicoGreen dye. The holoenzyme complex was reconstituted from the following purified protein components: DNA Polymerase III, beta subunit processivity factor, SSB single-stranded DNA binding protein, and Primase. Single-stranded, circular M13Gori was used as a substrate with dNTPs and NTPs also supplied to the substrate reagent. Compounds from the NCGC collection were incubated with the holoenzyme mixture for […] at room temperature to allow binding to occur, and then the reaction was started by the addition of substrate. After 30 min incubation at room temperature, PicoGreen solution containing EDTA was added to stop the reaction and to visualize the double-stranded DNA produced. Reaction progress was measured in a ViewLux CCD imager in fluorescence intensity mode by using 480 nm excitation and 540 nm emission filter set.\n1. Thaw screening compounds.\n2. Label assay plates. Prepare pipette tips, reagent reservoirs, buffers and controls.\n1. Thaw Enzymes, DNA template, Nucleotides and PicoGreen dye concentrate. Thawed enzymes are stable on ice for ~1\nweek. Other thawed components are stable indefinitely.\n2. Prepare sufficient quantities of Enzyme, Substrate and PicoGreen Quench mixes (according to Table II). For the number of\ncompound plates being screened.\n3. Ensure that the tip wash station reservoirs have clean water and turn on recirculating chiller so that the chilled deck position\n1. Load 2 uL of EDTA controls (250 mM, Background, 100 % inhibition) and 2 uL of DMSO controls (Negative control, 0%\ninhibition) in the screening plates (flat-bottomed black 384-well polypropylene, Greiner Bio-one).\n2. Place Enzyme mix reservoir on the chiller position of the liquid handler deck. Make sure that chiller will maintain\ntemperature of Enzyme mix at 4degC. Substrate mix and PicoGreen Quench can be stored at room temp.\n3. Program liquid handling robotics to dispense 18 uL of Enzyme mix into assay plates. Wash tips.\n4. Aspirate and dispense 2 uL of compound from compound plates, mix and Incubate at room temperature for 10 minutes.\n5. Aspirate 5 ul of Substrate mix, dispense into assay plates and mix by pipetting. Wash tips.\n6. Incubate at room temperature (21 +/- 1 deg C) for 20 minutes.\n7. Quench reactions by addition of 25 uL PicoGreen Quench mix and mix by pipetting (using HTS robotics or bulk reagent\ndispenser such as a Multidrop or uFill). Keep plates in the dark or stacked until ready to read fluorescence.\n8. Read fluorescence intensity of plates on plate reader using \"Fluorescein (Ex 485 nm/ Em 535 nm, 0.1s)\" setting.", "values": [{"smiles": "Cn1c(=O)c2[nH]c(C3CCCC3)nc2n(C)c1=O", "activity change, negative = inhibition": "-4.79% (inactive)"}, {"smiles": "CCSC(=N)N", "activity change, negative = inhibition": "-4.61% (inactive)"}, {"smiles": "COc1ccc(-c2ccc(N)[n+](CCCC(=O)O)n2)cc1", "activity change, negative = inhibition": "1.09% (inactive)"}, {"smiles": "CCCCCC(O)CCCC(=O)O", "note": "(stereo not given)", "activity change, negative = inhibition": "-4.53% (inactive)"}, {"smiles": "CC(=O)NNC(=O)N1Cc2ccccc2Oc2ccc(Cl)cc21", "activity change, negative = inhibition": "-0.351% (inactive)"}, {"smiles": "C[C@@]1(C2CCCC2)Cc2cc(OCC(=O)O)c(Cl)c(Cl)c2C1=O", "activity change, negative = inhibition": "2.14% (inactive)"}, {"smiles": "O=C(O)c1cccnc1C(=O)O", "activity change, negative = inhibition": "5.86% (inactive)"}, {"smiles": "Nc1ncnc2c1c(-c1ccc(Oc3ccccc3)cc1)cn2C1CCCC1", "activity change, negative = inhibition": "-8.21% (inactive)"}, {"smiles": "CCCN(CCc1ccccc1)C1CCc2c(O)cccc2C1", "note": "(stereo not given)", "activity change, negative = inhibition": "7.06% (inactive)"}, {"smiles": "C[C@H](NC(=O)/C(C#N)=C/c1ccc(O)c(O)c1)c1ccccc1", "activity change, negative = inhibition": "-19.6% (inactive)"}, {"smiles": "c1ccc2c(c1)CCC[C@H]2Nc1nc2ccccc2[nH]1", "activity change, negative = inhibition": "6.74% (inactive)"}, {"smiles": "NC1C=CC=C(C(=O)O)C1", "note": "(stereo not given)", "activity change, negative = inhibition": "-4.74% (inactive)"}, {"smiles": "C[C@@H](NCCc1ccc(O)cc1)[C@@H](O)c1ccc(O)cc1", "activity change, negative = inhibition": "-5.14% (inactive)"}, {"smiles": "CC(C)(C)c1ccc(/C=C/C(=O)Nc2ccc3c(c2)OCCO3)cc1", "activity change, negative = inhibition": "-9.41% (inactive)"}, {"smiles": "Cc1cccc(C(=O)NCN2CCN(c3ccccc3C#N)CC2)c1", "activity change, negative = inhibition": "-7.37% (inactive)"}, {"smiles": "NC1CONC1=O", "note": "(stereo not given)", "activity change, negative = inhibition": "0.981% (inactive)"}, {"smiles": "COc1ccc(CCn2nnnc2C2(c3ccc(C)cc3)CC2)cc1", "activity change, negative = inhibition": "-4.43% (inactive)"}, {"smiles": "C=CCn1c(=O)c2c(nc(-c3ccc(S(=O)(=O)O)cc3)n2C)n(C)c1=O", "activity change, negative = inhibition": "-5.64% (inactive)"}, {"smiles": "NCCCCN", "activity change, negative = inhibition": "-3.88% (inactive)"}, {"smiles": "NCCC1CCCC(CCN)N1", "note": "(stereo not given)", "activity change, negative = inhibition": "8.88% (inactive)"}, {"smiles": "CC(N)(Cc1ccc(O)c(O)c1)C(=O)O", "note": "(stereo not given)", "activity change, negative = inhibition": "-16.9% (inactive)"}, {"smiles": "CC(C)(CO)Cc1cc(C(C)(C)C)c(O)c(C(C)(C)C)c1", "activity change, negative = inhibition": "-8.05% (inactive)"}, {"smiles": "CC1CCN=C(N)S1", "note": "(stereo not given)", "activity change, negative = inhibition": "-1.29% (inactive)"}, {"smiles": "Cc1cccc(C)c1OCC(N)C(C)C", "note": "(stereo not given)", "activity change, negative = inhibition": "-0.302% (inactive)"}, {"smiles": "C=CCN1CCc2c(cc(O)c(O)c2Br)[C@@H](c2ccccc2)C1", "activity change, negative = inhibition": "-3.39% (inactive)"}, {"smiles": "N#C/C(=C\\c1ccc(O)c(O)c1)C(=O)NCCc1ccccc1", "activity change, negative = inhibition": "-5.67% (inactive)"}, {"smiles": "NC(Cc1cccc(-c2ccccc2CP(=O)(O)O)c1)C(=O)O", "note": "(stereo not given)", "activity change, negative = inhibition": "6.96% (inactive)"}, {"smiles": "O=C(O)Cc1ccc(O)c(O)c1", "activity change, negative = inhibition": "-3.52% (inactive)"}, {"smiles": "CN(C)C(=O)/N=N/C(=O)N(C)C", "activity change, negative = inhibition": "-5.4% (inactive)"}, {"smiles": "CSc1nc(N)c2ncn([C@@H]3O[C@H](COP(=O)(O)OP(=O)(O)O)C(O)[C@H]3O)c2n1", "note": "(stereo not given in full)", "activity change, negative = inhibition": "-2.22% (inactive)"}, {"smiles": "C=CCN1CCc2c(cc(O)c(O)c2Cl)C(c2ccccc2)C1", "note": "(stereo not given)", "activity change, negative = inhibition": "-13.3% (inactive)"}, {"smiles": "CCCOC(=O)c1c(-c2ccccc2)nc(CC)c(C(=O)SCC)c1CCC", "activity change, negative = inhibition": "0.0306% (inactive)"}, {"smiles": "c1ccc(C(NCCNC(c2ccccc2)c2ccccc2)c2ccccc2)cc1", "activity change, negative = inhibition": "-5.77% (inactive)"}, {"smiles": "N[C@H](C(=O)O)c1cc(O)cc(O)c1", "activity change, negative = inhibition": "-2.15% (inactive)"}, {"smiles": "NC(N)=NC(N)=Nc1cccc(Cl)c1", "activity change, negative = inhibition": "2.08% (inactive)"}, {"smiles": "CC1C(=O)N(C)C(=O)c2nc[nH]c21", "note": "(stereo not given)", "activity change, negative = inhibition": "1.62% (inactive)"}, {"smiles": "O=C(O)C1CN(CCCP(=O)(O)O)CCN1", "note": "(stereo not given)", "activity change, negative = inhibition": "-7.14% (inactive)"}, {"smiles": "N=C(N)SCCN", "activity change, negative = inhibition": "-0.808% (inactive)"}, {"smiles": "CCCn1c(=O)c2c(ncn2C)n(CCC)c1=O", "activity change, negative = inhibition": "-1.78% (inactive)"}, {"smiles": "COC(=O)C(C)(N)Cc1ccc(O)cc1", "note": "(stereo not given)", "activity change, negative = inhibition": "6.16% (inactive)"}]}]}
